Drawing on PubChem BioAssay, this text covers z-score for 32 molecules.

The test in a line: S6 kinase pathway phospho-S6 level changes – cell-based, A549, cytoblot, luminescence, serum-stimulated, primary screen (AID 1158).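 Further: serum-stimulated A549 lung adenocarcinoma cells; signal is phosphorylated S6 detected by cytoblot immunostaining with HRP secondary.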 Particulars: 5 h, higher = more signal.
For `COC(=O)[C@@]1(Cc2ccc(OC)cc2)[C@H]2c3cc(C(=O)N(C)C)n(Cc4ccc(C)o4)c3C[C@H]2CN1C(=O)c1ccccc1`, the z-score came out at 1.5.

In the case of `CCCCCN1CC=CC23O[C@@H]4/C=C\CCC(C)OC(=O)C4[C@H]2C(=O)N(C(CO)C(C)C)[C@@H]3C1=O` (some centres not stated), the z-score is -0.0209.

Regarding `CCOC(=O)C[C@H]1[C@H](OC(=O)c2ccccc2-c2ccccc2)[C@@H](NC(=O)c2ccc3ccccc3n2)c2cc(OCCCO)ccc2N1C(=O)Cc1ccc(OC)cc1`, the z-score was -0.303.

As to `O=C1OCCC/C=C\[C@H]2OC34C=CCN(c5ccc6ccccc6c5)C(=O)[C@H]3N(CCO)C(=O)[C@@H]4C12` (some centres not stated), the z-score worked out at 0.235.

In turn, `O=C1N(Cc2ccccc2)c2ccccc2C[C@]12N=C(c1ccc(OCCCO)cc1)O[C@@H]2c1ccccc1` had a z-score of -0.027.

The molecule `O[C@@H](Cc1ccccc1)[C@@H](/C=C/C1CC1)N(CC#Cc1ccccc1)Cc1ccccc1Br` came in with a z-score of 0.131.

For `O=C(C1N=C(c2ccc(OCCCO)cc2)N(c2ccccc2)O1)N1CCCCC1` (configuration not stated), the z-score is -0.0704.

In turn, `CC(C)[Si]1(C(C)C)OCc2cc(-c3ccc(-c4ccc(Cl)c(Cl)c4)o3)nc(-c3ccccc3)c21` had a z-score of -0.106.

In turn, `COc1ccc([Si](C)(C)[C@@H]2[C@@H](CCO)O[C@]3(C(=O)N(Cc4ccccc4)c4ccc(NC(=O)[C@H](C)O)cc43)[C@H]2C)cc1` returned a z-score of 0.402.

`COc1cc(NN2C(C(O)c3ccc(N(C)C)cc3)C=CC3C(=O)N(c4ccccc4)C(=O)C32)cc(OC)c1OC` (configuration not stated) registered a z-score of 1.15.

With `Cn1cccc1C(O)C1C=CC2C(=O)N(c3ccccc3)C(=O)C2N1Nc1ccccc1` (configuration not stated), the z-score was -0.55.

`CCOC(=O)C=Cc1cccc(C)c1O` displayed a z-score of 1.52.

Regarding `COC(=O)C1=CC(CCCO)=CC(c2cccs2)N(Cc2cccc(OC(F)(F)F)c2)C=C1C(=O)OC` (configuration not stated), the z-score is -0.344.

Regarding `[N-]=[N+]=Nc1ccccc1[C@@H]1OC(c2ccc(OCCCO)cc2)=N[C@]1(Cc1ccccc1)C(=O)N1CCCCC1`, the z-score came out at 0.328.

`C=CCNC(=O)[C@@H]1[C@H]2C(=O)O[C@H](c3ccccc3)[C@H](c3ccccc3)N2[C@H](c2ccc(O)cc2)[C@@]12C(=O)N(C(=O)OCCOC)c1ccc(C#CC3=CCCCC3)cc12` registered a z-score of 0.0229.

Take `CCOC(=O)C[C@H]1[C@H](OC(=O)c2cc3ccccc3oc2=O)[C@@H](NC(=O)CC(C)C)c2cc(OCCCO)ccc2N1C(=O)c1ccc2ccccc2n1`: the z-score is -0.679.

With `NCCCCCNC(=O)[C@@H]1C[C@@H]2C(=O)N[C@@H](CCCCN)C(=O)N2[C@@H]1c1ccc(O)cc1`, the z-score is -0.912.

Molecule `CC(C)C(CO)N1C(=O)[C@@H]2C3C(=O)OCCC/C=C\[C@H]3OC23C=CCN(Cn2nnc4ccccc42)C(=O)[C@@H]13` (some centres not stated) returned a z-score of 1.36.

Molecule `[N-]=[N+]=NCc1ccccc1C[C@@]1(C(N)=O)N=C(c2ccc(OCCCO)cc2)O[C@@H]1c1ccccc1` registered a z-score of -0.494.

The molecule `CCOC(=O)C[C@H]1[C@H](OC(=O)c2ccc(C(=O)c3ccccc3)cc2)[C@@H](NC(=O)CC(C)C)c2cc(OCCCO)ccc2N1C(=O)c1ccccc1` had a z-score of -0.163.

Regarding `CC(C)[Si](C#C[Si](C(C)C)(C(C)C)C(C)C)(O[C@H](c1ccccc1)c1cn(Cc2ccccc2)nn1)C(C)C`, the z-score is -0.25.

Turning to `COC(=O)C/C=C/C[C@]1(O)C(=O)N(C)c2ccccc21`, the z-score was 1.26.

In turn, `CN1C(=O)C2C=CC(C(O)c3cccn3C)N(Nc3ccc([N+](=O)[O-])cc3[N+](=O)[O-])C2C1=O` (configuration not stated) returned a z-score of -1.11.

Molecule `C=CCN1Cc2ccccc2[C@@H]2OC(c3ccc(OCCCO)cc3)=N[C@]2(CC=C)C1=O` yielded a z-score of -0.218.

On to `CCCC=C(CCC)[C@@H](NP(=O)(c1ccccc1)c1ccccc1)c1ccc(-c2ccccc2)cc1`, for which the z-score was -0.422.

`C=C(COC)C(=O)CC[C@@H](OC(C)=O)c1cccc(OCCO)c1` showed a z-score of -0.487.

Turning to `CCOC(=O)C1=CC[C@@H](c2ccccc2F)N(S(=O)(=O)c2ccc(C)cc2)[C@H]1c1ccccc1`, the z-score is -0.445.

Regarding `O=C1O[C@H](c2ccccc2)[C@H](c2ccccc2)N2[C@H]1[C@@H](C(=O)O)[C@]1(C(=O)Nc3ccc(C#CCCO)cc31)[C@H]2c1ccccc1OCCO`, the z-score is -0.0545.

Consider `COc1cc2c(cc1O)C(C1CC1)N(C)CC2` (configuration not stated), for which the z-score was -0.0452.

For `COC(=O)[C@@]1(Cc2ccc(OC)cc2)[C@H]2c3cc(C(=O)N4CCCC4)n(CCO)c3C[C@H]2CN1C(=O)c1ccccc1`, the z-score was 0.604.

Consider `[N-]=[N+]=Nc1ccccc1C[C@]1(C(=O)N2CCOCC2)COC(c2ccc(OCCCO)cc2)=N1`, for which the z-score stood at 0.779.

Turning to `O=C1C2C=CC(C(O)c3ccco3)N(Nc3ccccc3F)C2C(=O)N1c1ccccc1` (configuration not stated), the z-score is -0.754.
